Screening results as filed in PubChem BioAssay.
HIV RNase H inh-1: blocks HIV-1 RNase H cleavage of RNA/DNA duplex. P04585. RT-RNase H RNA/DNA duplex cleavage, fluorescence. inhibition, % at 10 µM. 65,000 tested, 1.9% active. AID 565; in the data active = inhibition above about 50%
HIV RNase H inh-2: confirmation of HIV-1 reverse transcriptase RNase H inhibitors; shares compounds with HIV RNase H inh-1; Recombinant RT RNase H, fluorescent RNA/DNA duplex cleavage; inhibition, % at 10 µM; 1,000 tested, 39% active; AID 651; in the data active = inhibition above about 48%; inconclusive = no clear call, values can overlap the other calls
* = called active by the depositor; ? = inconclusive. The sample as a whole holds a higher share of hits than the screen did.

SMILES	HIV RNase H inh-1	others
CCn1c(SCC(=O)c2ccc(F)cc2)nnc1-c1ccoc1C	-7
Cc1ccc(C(=O)NCCCn2ccnc2)o1	2
Cc1cc(=O)[nH]c(N2CCN(Cc3ccccc3)CC2)n1	0
O=c1c2ccccc2[se]n1-c1ccccc1	94*	HIV RNase H inh-2=67*
O=C(CSc1nnc(-c2ccc(F)cc2)o1)Nc1ccc(S(=O)(=O)N2CCCC2)cc1	-40
N=c1oc2ccccc2cc1-c1nc2ccccc2c(=O)[nH]1	-10
COc1ccc(C(=O)N(Cc2ccco2)C(C(=O)NC2CCCC2)c2ccc(O)cc2)cc1OC (stereo not given)	-1
COc1ccc(CC2C(=O)N(C)C(=O)N(C)C2=O)c(OC)c1	0
O=C1C=C(NCc2ccccc2)C2(CCCCC2)O1	-5
O=C(CSc1nc2ccsc2c(=O)n1Cc1ccccc1)NCc1ccco1	-15
CN1CCN(c2ncnc3c2cnn3-c2ccc(Cl)cc2)CC1	-8
Cc1ccc2[nH]c3c(=O)n(CCCN4CCOCC4)cnc3c2c1	-5
O=c1oc2ccccc2c(O)c1CN1CCCCC1	1
COc1cc2[nH]c(=O)n(CCC(=O)NCc3cccnc3)c(=O)c2cc1OC	-2
COc1ccc2nc(NC(=O)CN(c3ccc(C)cc3)S(=O)(=O)c3c(C)nn(C)c3C)sc2c1	-18
CCn1c(SCC(N)=O)nnc1-c1ccc(OC)c(OC)c1	4
O=C(COc1ccc(Cl)cc1)Nc1nnc(-c2ccc3c(c2)CCCC3)o1	87*	HIV RNase H inh-2=67*
Cc1nc(SCC(=O)c2ccccc2)n[nH]1	59*	HIV RNase H inh-2=17
COC(=O)CN1C(=O)C(O)(CC(=O)c2ccccc2)c2ccccc21 (stereo not given)	19
Cc1nc2ncnn2c(C)c1CCC(=O)N1CCOCC1	7
O=C(NCCO)c1ccc2[nH]c3c(c2c1)CCCC3	6
COc1cccc(-c2nc(-c3ccc(NC(=O)c4cccnc4)cc3)no2)c1	-1
c1coc(-c2nc(-c3ccco3)c(-c3ccco3)nc2-c2ccco2)c1	86*	HIV RNase H inh-2=-1
O=C(Cc1ccc(S(=O)(=O)N2CCCC2)s1)Nc1nc2c(s1)CCCC2	76*	HIV RNase H inh-2=-3
CCCCOc1ccc(/C=c2\sc3ncnn3c2=O)cc1	15
SMILES	HIV RNase H inh-1	others
CCC(C)c1ccc(O)c(N)c1 (stereo not given)	60*	HIV RNase H inh-2=4
Cc1nn(-c2ccccc2)c2c1C(O)n1c(nc3ccccc31)S2 (stereo not given)	-2
C=CCn1c(COc2ccc(CC)cc2)nnc1SCC(=O)N(C)C1CCS(=O)(=O)C1 (stereo not given)	2
N#Cc1c(/N=C/c2ccco2)oc(-c2ccccc2)c1-c1ccccc1	12
CCOC(=O)c1c(NC(=O)c2ccc(Cl)s2)sc(C)c1C	20
CCOC(=O)N1CCC(NC(=O)CSc2cc(=O)n(C)c3ccc(Cl)cc23)CC1	-9
O=C(NC1CCC(NC(=O)C2CCCO2)CC1)C1CCCO1 (stereo not given)	2
N#Cc1ccc(Oc2cccnc2)cc1C#N	-16
Cc1[nH]nc2c1C(c1ccc(F)cc1)C1=C(CC(C)(C)CC1=O)N2 (stereo not given)	-1
CSc1ccc(-c2c(C#N)c(N)nc3c2CCCC3)cc1	3
Cc1ccc2oc(=O)c3cnn(CC(=O)N(CCCN4CCOCC4)Cc4ccco4)c3c2c1	0
CCCCOc1ccc(C2C3CN(C(=O)OCC)CC=C3C(C#N)=C(N)C2(C#N)C#N)cc1OC (stereo not given)	84*	HIV RNase H inh-2=-1
C=CCn1c(Cc2cccs2)nnc1SCC(=O)Nc1cccc(OC)c1	73*	HIV RNase H inh-2=42
CC(C)(C)OC(=O)N1CC2Cc3[nH]c(=O)ccc3C(C2)C1 (stereo not given)	0
O=C1CC(N(O)C2CC(=O)N(Cc3ccccc3)C2=O)C(=O)N1Cc1ccccc1 (stereo not given)	28
COC(=O)c1ccc(N2CCOCC2)c(NC(=O)Nc2cccc(OC)c2)c1	87*	HIV RNase H inh-2=-2
CCn1c(=O)c2cc(S(=O)(=O)NC3CCCCC3)ccc2n(CC)c1=O	-8
O=C(COc1ccccc1)NCCc1cn2ccsc2n1	-26
COc1ccc2cc(C#N)c(N3CCN(Cc4nnnn4CCC(C)C)CC3)nc2c1	-4
O=C(Cn1nc(C(F)(F)F)c2c1CCC2)N1CCN(c2ccccc2)CC1	-15
COc1ccc(Cc2nnc(SCC(=O)Nc3nc(C)cs3)o2)cc1	-1
COc1cc(NC(=O)CSc2nnc(C)s2)cc(OC)c1	2
Nc1sc2c(c1C(=O)NC1CCS(=O)(=O)C1)CCCC2 (stereo not given)	66*	HIV RNase H inh-2=26
COc1cc(C2Nc3ccc4ncccc4c3C3=C2C(=O)CCC3)ccc1O (stereo not given)	1
COc1ccc(OC)c(C2CC(=O)Nc3cc(OC)c(OC)c(OC)c32)c1 (stereo not given)	6
SMILES	HIV RNase H inh-1	others
CCSC1=C(C#N)C(c2ccc(F)cc2)CC(=O)N1 (stereo not given)	-2
CCn1c(SCC(=O)Nc2nc3ccc(C)cc3s2)nc2c(c1=O)SC(C)C2 (stereo not given)	20
COc1ccc(OC)c(C(=O)CSc2nnc(-c3cccnc3)n2C)c1	5
CNC(=O)c1c(N)sc2c1CCCCC2	84*	HIV RNase H inh-2=?
CCCn1c(SCC(=O)NCCc2ccc(Cl)cc2Cl)n[nH]c1=O	-19
COC(=O)c1ccc(CNC(=O)COc2ccccc2Br)o1	-43
CCOC(=O)c1[nH]c(C)c(CN(Cc2ccco2)C(=O)C(F)(F)F)c1C	-7
CCc1ccccc1NC(=O)Cn1nnc(-c2cccnc2)n1	-6
Cn1nnnc1P(=O)(c1ccccc1)c1ccccc1	-1
CCOC(=O)C1=C(C)N=c2s/c(=C\c3ccncc3)c(=O)n2C1c1ccc2c(c1)OCO2 (stereo not given)	20
O=C(CN(c1ccc(F)cc1)S(=O)(=O)c1ccc2c(c1)OCCO2)NCc1ccccn1	-18
CCOc1cccc(-c2nnc3sc(COc4ccccc4)nn23)c1	24
N#CCC(=O)Nc1ncn(Cc2ccccc2Cl)n1	1
c1ccc(Cc2nnc3sc(-c4ccc5c(c4)OCO5)nn23)cc1	85*	HIV RNase H inh-2=49
O=C(CSc1nnc(CN2CCOCC2)n1-c1ccccc1)N1CCc2ccccc21	-8
Cc1noc(C)c1C(=O)Nc1sc(C)c(C)c1C#N	-2
NC1CCCCC1N=Cc1c(O)n(Cc2ccc(F)cc2)c(=O)[nH]c1=O (stereo not given)	-2
COc1ccc(OC)c(/C=N/c2oc(-c3ccco3)c(-c3ccco3)c2C#N)c1	58*	HIV RNase H inh-2=66*
O=C(/C=C/c1ccccc1)c1ccccc1	-42
Cc1ccc(N(CC(=O)Nc2cccc(C)c2)S(=O)(=O)c2cccc3nonc23)cc1	67*	HIV RNase H inh-2=-3
O=C(COC(=O)C1CC(=O)N(c2ccc3c(c2)OCCO3)C1)Nc1ccc2c(c1)CCC2 (stereo not given)	-4
Cc1cc(NC(=O)c2ccccc2Oc2ccccc2)no1	-4
O=C(CN(C(=O)CNC(=O)c1ccco1)c1ccc(Cl)c(Cl)c1)NC1CCCCC1	-1
